# Test system: MKNK1
# Conditions: concentration: 1 μM, replicates: in singlicate; n = 1
# 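Further: KINOMEscan kinase panel screen.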
row,Compound,%Inh
1,c1ccc(-c2ccnc3[nH]ccc23)cc1 [SB-693578],0%
2,COc1ccc(Nc2nccc(N3CCC(NC(=O)C(C)c4ccc(Cl)cc4)C3)n2)cc1 (stereo not drawn) [GSK1379735],12%
3,Nc1nccc(-c2c(-c3ccc(F)cc3)ncn2C2CCN(Cc3ccccc3)CC2)n1 [SB-219980],0%
4,Cl.Cl.Cl.N#Cc1ccc(CCNc2nccc(-c3cccc(CN4CCNCC4)c3)n2)cc1 [GSK2137462],46%
5,Cc1cccc2c(-c3ccncn3)c(-c3ccc(F)cc3)nn12 [GW515532],0%
6,O=C(Nc1n[nH]c2nc(-c3cccs3)c(Br)cc12)C1CC1 [SB-735297],46%
7,CC(=O)c1c(C)c2cnc(Nc3ccn(C)n3)nc2n(C2CCCC2)c1=O,0%
8,COc1cccc(NC(=O)Nc2ccc(C)c(-c3ccc(C(=O)Nc4ccncc4)cc3)c2)c1 [GSK1398474],4%
9,CCc1ccc(-c2ccc3c(c2)-c2n[nH]cc2S(=O)(=O)N3C)cc1,0%
10,CNc1nc(-c2ccc3c(N)n[nH]c3c2)cc(N2C[C@@H](C(=O)Nc3ccccc3)CC[C@H]2C)n1 [GSK2298859],0%
11,COc1cccc(C2=C(Nc3cc(Cl)c(O)c(Cl)c3)C(=O)NC2=O)c1 [SB-390767],6%
12,Cn1cncc1C(=O)NC1CCN(c2ccnc(Nc3ccc(F)cc3)n2)C1 (stereo not drawn) [GSK1379717],0%
13,Fc1ccc(-c2nc3n(c2-c2ccncc2)CCS3)cc1 [GI98581],0%
14,CS(=O)(=O)CCNCc1nc(-c2ccc3ncnc(Nc4ccc(OCc5ccccc5)c(Cl)c4)c3c2)cs1.Cl [GW582764],0%
15,COc1ccc(Nc2nccc(NCCNC(=O)Nc3cc(C)ccc3C)n2)cc1 [GSK1379899],0%
16,O=c1cc(N2CCOCC2)nc2n(Cc3cccc(Cl)c3Cl)c3ccccc3n12 [GSK2299009],10%
17,FC(F)(F)c1ccccc1-c1cc(-c2c[nH]nc2-c2ccccn2)ccn1 [GW679396],5%
18,Cn1cncc1-c1cc2c(Nc3ccc(OCc4ccccc4)cc3)ncnc2cn1 [GW281179],0%

row,Compound,%Inh
1,COc1ccc(CSc2nnc(-c3ccc4c(c3)CCO4)o2)cc1,0%
2,CC(=O)c1cccc(NC(=O)NC2CCN(c3ccnc(Nc4ccc(F)cc4)n3)C2)c1 (stereo not drawn) [GSK1379710],27%
3,CNc1cc(-c2ccc3c(N)n[nH]c3c2)nc(N)n1 [GSK2224810],4%
4,Cc1nccc(-c2c(-c3ccc(F)cc3)ncn2CCCN2CCOCC2)n1.Cl [SB-282975],11%
5,Cc1ccccc1-c1cc(-c2c[nH]nc2-c2ccccn2)ccn1 [GW680061],9%
6,COc1nccc(-c2c(-c3ccc(F)cc3)ncn2CCCN2CCOCC2)n1 [SB-282852],54%
7,Cc1ccc(-c2nc(Nc3ccncc3)c3ccccc3n2)s1 [GSK189015],5%
8,Nc1cccc(-c2ccc3c(N)n[nH]c3c2)n1 [GSK2192730],13%
9,COC(=O)C(NC(=O)NC1CCN(c2ccnc(Nc3ccc(F)cc3)n2)C1)c1ccccc1 (stereo not drawn) [GSK1379712],24%
10,CN1c2ccc(-c3ccc(C(N)=O)cc3)cc2-c2[nH]ncc2S1(=O)=O,0%
11,CC(=O)c1c(C)c2cnc(Nc3ccc(N4CCNCC4)cn3)nc2n(C2CCCC2)c1=O,0%
12,CS(=O)(=O)Cc1ccc(Nc2nccc(-c3c(-c4cccc(NC(=O)C5CCCCC5)c4)nn4ncccc34)n2)cc1 [GSK350559],25%
13,Cc1ccc(NC(=O)Nc2ccccc2)cc1-c1ccc(C(=O)Nc2ccncc2)cc1 [GSK1398471],3%
14,NS(=O)(=O)c1cccc(N/C=C2\C(=O)Nc3ccc(S(=O)(=O)Cc4c(Cl)cccc4Cl)cc32)c1 [GSK398099],0%
15,COc1ccc2cc(-c3nc(-c4ccccc4C(C)C)[nH]c3-c3ccncc3)ccc2c1 [SB-660566],5%
16,O=C(Nc1n[nH]c2cc(-c3ccsc3)ccc12)C1CC1 [SB-732932],0%
17,COc1cccc(CNC(=O)NC2CCN(c3ccnc(Nc4ccc(F)cc4)n3)C2)c1 (stereo not drawn) [GSK1379723],13%
18,Cc1cnc(N)c(/C=C/c2cncc(C(=O)NCCc3ccc(Cl)cc3Cl)c2)c1.Cl [GSK190937],0%

# Test system: MKNK2
# Conditions: concentration: 1 μM, replicates: in singlicate; n = 1
row,Compound,%Inh
1,c1ccc(-c2ccnc3[nH]ccc23)cc1 [SB-693578],25%
2,COc1ccc(Nc2nccc(N3CCC(NC(=O)C(C)c4ccc(Cl)cc4)C3)n2)cc1 (stereo not drawn) [GSK1379735],2%
3,Nc1nccc(-c2c(-c3ccc(F)cc3)ncn2C2CCN(Cc3ccccc3)CC2)n1 [SB-219980],0%
4,Cl.Cl.Cl.N#Cc1ccc(CCNc2nccc(-c3cccc(CN4CCNCC4)c3)n2)cc1 [GSK2137462],2%
5,Cc1cccc2c(-c3ccncn3)c(-c3ccc(F)cc3)nn12 [GW515532],3%
6,O=C(Nc1n[nH]c2nc(-c3cccs3)c(Br)cc12)C1CC1 [SB-735297],39%
7,CC(=O)c1c(C)c2cnc(Nc3ccn(C)n3)nc2n(C2CCCC2)c1=O,0%
8,COc1cccc(NC(=O)Nc2ccc(C)c(-c3ccc(C(=O)Nc4ccncc4)cc3)c2)c1 [GSK1398474],24%
9,CCc1ccc(-c2ccc3c(c2)-c2n[nH]cc2S(=O)(=O)N3C)cc1,0%
10,CNc1nc(-c2ccc3c(N)n[nH]c3c2)cc(N2C[C@@H](C(=O)Nc3ccccc3)CC[C@H]2C)n1 [GSK2298859],0%
11,COc1cccc(C2=C(Nc3cc(Cl)c(O)c(Cl)c3)C(=O)NC2=O)c1 [SB-390767],26%
12,Cn1cncc1C(=O)NC1CCN(c2ccnc(Nc3ccc(F)cc3)n2)C1 (stereo not drawn) [GSK1379717],5%
13,Fc1ccc(-c2nc3n(c2-c2ccncc2)CCS3)cc1 [GI98581],2%
14,CS(=O)(=O)CCNCc1nc(-c2ccc3ncnc(Nc4ccc(OCc5ccccc5)c(Cl)c4)c3c2)cs1.Cl [GW582764],0%
15,COc1ccc(Nc2nccc(NCCNC(=O)Nc3cc(C)ccc3C)n2)cc1 [GSK1379899],0%
16,O=c1cc(N2CCOCC2)nc2n(Cc3cccc(Cl)c3Cl)c3ccccc3n12 [GSK2299009],8%
17,FC(F)(F)c1ccccc1-c1cc(-c2c[nH]nc2-c2ccccn2)ccn1 [GW679396],0%
18,Cn1cncc1-c1cc2c(Nc3ccc(OCc4ccccc4)cc3)ncnc2cn1 [GW281179],47%

row,Compound,%Inh
1,COc1ccc(CSc2nnc(-c3ccc4c(c3)CCO4)o2)cc1,0%
2,CC(=O)c1cccc(NC(=O)NC2CCN(c3ccnc(Nc4ccc(F)cc4)n3)C2)c1 (stereo not drawn) [GSK1379710],0%
3,CNc1cc(-c2ccc3c(N)n[nH]c3c2)nc(N)n1 [GSK2224810],31%
4,Cc1nccc(-c2c(-c3ccc(F)cc3)ncn2CCCN2CCOCC2)n1.Cl [SB-282975],1%
5,Cc1ccccc1-c1cc(-c2c[nH]nc2-c2ccccn2)ccn1 [GW680061],0%
6,COc1nccc(-c2c(-c3ccc(F)cc3)ncn2CCCN2CCOCC2)n1 [SB-282852],42%
7,Cc1ccc(-c2nc(Nc3ccncc3)c3ccccc3n2)s1 [GSK189015],17%
8,Nc1cccc(-c2ccc3c(N)n[nH]c3c2)n1 [GSK2192730],61%
9,COC(=O)C(NC(=O)NC1CCN(c2ccnc(Nc3ccc(F)cc3)n2)C1)c1ccccc1 (stereo not drawn) [GSK1379712],6%
10,CN1c2ccc(-c3ccc(C(N)=O)cc3)cc2-c2[nH]ncc2S1(=O)=O,0%
11,CC(=O)c1c(C)c2cnc(Nc3ccc(N4CCNCC4)cn3)nc2n(C2CCCC2)c1=O,0%
12,CS(=O)(=O)Cc1ccc(Nc2nccc(-c3c(-c4cccc(NC(=O)C5CCCCC5)c4)nn4ncccc34)n2)cc1 [GSK350559],13%
13,Cc1ccc(NC(=O)Nc2ccccc2)cc1-c1ccc(C(=O)Nc2ccncc2)cc1 [GSK1398471],0%
14,NS(=O)(=O)c1cccc(N/C=C2\C(=O)Nc3ccc(S(=O)(=O)Cc4c(Cl)cccc4Cl)cc32)c1 [GSK398099],12%
15,COc1ccc2cc(-c3nc(-c4ccccc4C(C)C)[nH]c3-c3ccncc3)ccc2c1 [SB-660566],22%
16,O=C(Nc1n[nH]c2cc(-c3ccsc3)ccc12)C1CC1 [SB-732932],54%
17,COc1cccc(CNC(=O)NC2CCN(c3ccnc(Nc4ccc(F)cc4)n3)C2)c1 (stereo not drawn) [GSK1379723],8%
18,Cc1cnc(N)c(/C=C/c2cncc(C(=O)NCCc3ccc(Cl)cc3Cl)c2)c1.Cl [GSK190937],2%
